# Experimental data taken from article PMC7862700, “An all-to-all approach to the identification of sequence-specific readers for epigenetic DNA modifications on cytosine”.
# How the values were obtained:
# Assay in all cases: DAPPL (digital affinity profiling via proximity ligation, sequencing); 10 mM Tris-HCl pH 7.5, 50 mM NaCl, 1 mM DTT, 4% glycerol, room temperature, 30 min; GST-TFs on glutathione beads, 16-mer random dsDNA library, 0.1% formaldehyde crosslink after washing; high values mean tight binding
# Conditions in all cases: protein: recombinant; tags: N-terminal GST; dsDNA, one strand shown
# ELK1 = biological target: T1, ELK1 (Homo sapiens, UniProt P19419 1-428)
# T1 sequence: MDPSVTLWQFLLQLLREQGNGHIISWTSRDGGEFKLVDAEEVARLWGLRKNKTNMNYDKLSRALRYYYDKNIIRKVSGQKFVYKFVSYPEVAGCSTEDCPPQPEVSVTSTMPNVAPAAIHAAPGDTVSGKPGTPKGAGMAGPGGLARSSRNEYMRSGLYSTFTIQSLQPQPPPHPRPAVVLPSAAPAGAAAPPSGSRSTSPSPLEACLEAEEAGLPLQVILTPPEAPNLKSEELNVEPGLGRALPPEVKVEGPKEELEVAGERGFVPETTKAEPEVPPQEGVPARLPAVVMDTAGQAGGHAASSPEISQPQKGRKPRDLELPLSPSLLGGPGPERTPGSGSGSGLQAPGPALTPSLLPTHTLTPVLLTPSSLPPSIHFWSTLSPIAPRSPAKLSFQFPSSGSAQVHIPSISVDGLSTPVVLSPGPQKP
# Procedure, shortened: (§1)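 GST fusions of human transcription factors were expressed in yeast and captured with glutathione beads. Once given DNA barcodes and pooled alongside a tag-only sample, they were incubated for 30 min at room temperature with 200 nmole of a random double-stranded 16-mer DNA library in Tris/NaCl/DTT/glycerol buffer, then washed, crosslinked (0.1% formaldehyde), proximity-ligated, PCR-amplified and sequenced on an Illumina NextSeq500. The binding signal of each hexamer is its read frequency for a factor divided by its frequency for the tag-only sample.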
# GABPA = biological target: T2, GABPA (Homo sapiens, UniProt Q06546 1-454)
# T2 sequence: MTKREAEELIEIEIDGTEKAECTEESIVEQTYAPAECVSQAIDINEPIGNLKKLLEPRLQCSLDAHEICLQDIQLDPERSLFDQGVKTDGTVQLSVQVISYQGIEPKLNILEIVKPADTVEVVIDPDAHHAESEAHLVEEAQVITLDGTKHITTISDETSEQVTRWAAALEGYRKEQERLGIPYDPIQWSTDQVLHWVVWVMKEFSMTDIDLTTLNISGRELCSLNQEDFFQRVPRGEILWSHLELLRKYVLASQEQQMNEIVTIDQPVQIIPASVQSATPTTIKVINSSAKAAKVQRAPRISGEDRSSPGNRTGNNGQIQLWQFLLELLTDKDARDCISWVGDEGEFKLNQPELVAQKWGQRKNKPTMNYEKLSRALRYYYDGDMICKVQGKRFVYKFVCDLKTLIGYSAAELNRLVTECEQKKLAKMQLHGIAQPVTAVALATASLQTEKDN
# Procedure, shortened: as §1
# ERG = biological target: T3, ERG (Homo sapiens, UniProt P11308 1-479)
# T3 sequence: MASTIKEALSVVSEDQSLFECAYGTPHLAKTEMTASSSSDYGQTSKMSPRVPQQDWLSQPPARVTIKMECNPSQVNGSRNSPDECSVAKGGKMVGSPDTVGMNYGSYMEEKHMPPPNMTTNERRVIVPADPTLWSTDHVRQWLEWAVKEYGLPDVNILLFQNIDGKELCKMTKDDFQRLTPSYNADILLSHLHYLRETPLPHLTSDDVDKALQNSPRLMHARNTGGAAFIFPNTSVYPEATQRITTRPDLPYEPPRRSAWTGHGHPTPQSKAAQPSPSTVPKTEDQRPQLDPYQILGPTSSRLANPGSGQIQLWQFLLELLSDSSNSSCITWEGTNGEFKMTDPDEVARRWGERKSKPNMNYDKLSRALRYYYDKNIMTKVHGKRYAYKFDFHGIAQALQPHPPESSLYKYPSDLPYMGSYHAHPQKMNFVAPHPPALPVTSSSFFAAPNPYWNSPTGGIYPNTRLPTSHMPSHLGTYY
# Procedure, shortened: as §1
# ELF1 = ELF1 (Homo sapiens, UniProt P32519 1-619)
# ELF1, sequence (P32519 whole entry): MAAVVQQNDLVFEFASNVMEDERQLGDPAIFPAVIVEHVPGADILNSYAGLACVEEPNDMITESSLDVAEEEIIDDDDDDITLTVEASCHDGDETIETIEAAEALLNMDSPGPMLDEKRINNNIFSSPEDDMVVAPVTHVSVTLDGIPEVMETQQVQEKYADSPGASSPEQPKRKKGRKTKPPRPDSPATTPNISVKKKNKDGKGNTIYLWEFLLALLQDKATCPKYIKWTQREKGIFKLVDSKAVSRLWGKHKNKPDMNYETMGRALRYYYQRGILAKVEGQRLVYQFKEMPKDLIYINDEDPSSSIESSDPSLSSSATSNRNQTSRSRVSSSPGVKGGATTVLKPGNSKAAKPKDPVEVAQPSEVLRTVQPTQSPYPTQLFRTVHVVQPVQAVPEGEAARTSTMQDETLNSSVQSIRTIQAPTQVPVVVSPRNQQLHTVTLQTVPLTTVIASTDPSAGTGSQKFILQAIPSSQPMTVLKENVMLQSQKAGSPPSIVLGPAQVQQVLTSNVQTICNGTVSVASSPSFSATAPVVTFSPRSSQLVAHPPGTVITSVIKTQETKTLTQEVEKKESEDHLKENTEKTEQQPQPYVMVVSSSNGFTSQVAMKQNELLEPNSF
# Procedure, shortened: as §1
# EHF = biological target: T4, EHF (Homo sapiens, UniProt Q9NZC4 1-300)
# T4 sequence: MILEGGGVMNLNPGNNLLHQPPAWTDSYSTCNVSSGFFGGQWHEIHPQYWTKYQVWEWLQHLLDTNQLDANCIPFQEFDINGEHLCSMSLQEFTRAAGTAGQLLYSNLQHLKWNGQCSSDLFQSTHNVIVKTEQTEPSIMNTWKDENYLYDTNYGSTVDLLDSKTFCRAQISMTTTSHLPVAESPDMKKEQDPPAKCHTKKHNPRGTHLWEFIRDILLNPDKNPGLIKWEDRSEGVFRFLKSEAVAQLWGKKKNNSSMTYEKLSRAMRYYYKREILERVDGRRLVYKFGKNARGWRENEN
# Procedure, shortened: as §1
# SPIB = SPIB (Homo sapiens, UniProt Q01892 1-262)
# SPIB, sequence (Q01892 whole entry): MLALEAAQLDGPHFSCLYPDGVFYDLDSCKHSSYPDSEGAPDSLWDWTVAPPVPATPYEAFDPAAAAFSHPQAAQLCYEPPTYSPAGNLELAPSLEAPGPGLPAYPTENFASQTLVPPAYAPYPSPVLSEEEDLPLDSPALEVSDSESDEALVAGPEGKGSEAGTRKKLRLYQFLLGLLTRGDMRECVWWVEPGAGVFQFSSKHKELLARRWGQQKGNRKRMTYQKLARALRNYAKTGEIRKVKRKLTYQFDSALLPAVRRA
# Procedure, shortened: as §1
# ELK3 = biological target: T5, ELK3 (Homo sapiens, UniProt P41970 1-407)
# T5 sequence: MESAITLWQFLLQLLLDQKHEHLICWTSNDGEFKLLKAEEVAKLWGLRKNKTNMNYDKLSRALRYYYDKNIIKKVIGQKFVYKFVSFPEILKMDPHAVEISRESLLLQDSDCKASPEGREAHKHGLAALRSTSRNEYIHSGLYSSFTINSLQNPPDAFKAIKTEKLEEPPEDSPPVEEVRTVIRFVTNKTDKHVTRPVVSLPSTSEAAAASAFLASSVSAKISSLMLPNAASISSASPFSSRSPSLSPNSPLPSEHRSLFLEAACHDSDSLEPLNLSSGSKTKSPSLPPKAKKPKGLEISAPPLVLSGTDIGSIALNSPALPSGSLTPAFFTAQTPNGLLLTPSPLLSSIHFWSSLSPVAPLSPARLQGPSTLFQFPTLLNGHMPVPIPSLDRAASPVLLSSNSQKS
# Procedure, shortened: as §1
# ETV5 = ETV5 (Homo sapiens, UniProt P41161 1-510)
# ETV5, sequence (P41161 whole entry): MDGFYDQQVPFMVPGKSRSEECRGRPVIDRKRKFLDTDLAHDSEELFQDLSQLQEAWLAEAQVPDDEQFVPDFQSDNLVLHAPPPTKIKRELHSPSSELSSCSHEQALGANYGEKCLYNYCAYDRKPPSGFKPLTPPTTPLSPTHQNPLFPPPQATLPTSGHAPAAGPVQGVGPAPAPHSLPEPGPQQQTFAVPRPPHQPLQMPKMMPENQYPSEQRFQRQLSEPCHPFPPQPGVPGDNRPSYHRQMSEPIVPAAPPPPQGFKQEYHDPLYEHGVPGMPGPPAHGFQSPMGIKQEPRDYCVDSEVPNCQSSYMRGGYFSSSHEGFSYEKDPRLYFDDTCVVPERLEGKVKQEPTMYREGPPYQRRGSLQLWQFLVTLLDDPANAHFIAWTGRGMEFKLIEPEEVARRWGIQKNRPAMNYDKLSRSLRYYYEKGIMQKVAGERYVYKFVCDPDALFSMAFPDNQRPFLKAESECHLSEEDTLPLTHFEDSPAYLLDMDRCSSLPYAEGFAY
# Procedure, shortened: as §1
# ELF4 = ELF4 (Homo sapiens, UniProt Q99607 1-663)
# ELF4, sequence (Q99607 whole entry): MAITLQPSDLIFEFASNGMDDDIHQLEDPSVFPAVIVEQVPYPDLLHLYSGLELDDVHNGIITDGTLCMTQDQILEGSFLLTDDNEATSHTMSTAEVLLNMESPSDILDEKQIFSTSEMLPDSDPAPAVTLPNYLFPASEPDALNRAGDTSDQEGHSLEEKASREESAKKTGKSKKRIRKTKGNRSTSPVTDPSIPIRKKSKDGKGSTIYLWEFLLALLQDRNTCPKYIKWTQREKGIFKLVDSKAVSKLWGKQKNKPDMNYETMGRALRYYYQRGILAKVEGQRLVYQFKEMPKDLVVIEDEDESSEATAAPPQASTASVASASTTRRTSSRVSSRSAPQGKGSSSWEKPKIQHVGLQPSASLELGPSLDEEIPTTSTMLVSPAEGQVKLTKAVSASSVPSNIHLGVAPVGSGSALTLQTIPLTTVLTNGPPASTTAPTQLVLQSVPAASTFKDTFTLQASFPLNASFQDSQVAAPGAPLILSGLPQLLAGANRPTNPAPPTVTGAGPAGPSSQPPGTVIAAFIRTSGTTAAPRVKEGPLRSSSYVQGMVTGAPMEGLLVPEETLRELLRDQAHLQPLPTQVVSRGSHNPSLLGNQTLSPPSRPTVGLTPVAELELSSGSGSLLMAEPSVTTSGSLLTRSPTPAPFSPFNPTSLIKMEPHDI
# Procedure, shortened: as §1
sequence,measurement,setting,value
GGACTT,binding signal,ELK1,"1.24 fold enrichment (6-mer frequency, TF over GST control)"
same,binding signal,GABPA,"1.16 fold enrichment (6-mer frequency, TF over GST control)"
same,binding signal,ERG,"1.17 fold enrichment (6-mer frequency, TF over GST control)"
same,binding signal,ELF1,"1.16 fold enrichment (6-mer frequency, TF over GST control)"
same,binding signal,EHF,"1.11 fold enrichment (6-mer frequency, TF over GST control)"
same,binding signal,SPIB,"1.11 fold enrichment (6-mer frequency, TF over GST control)"
same,binding signal,ELK3,"1.11 fold enrichment (6-mer frequency, TF over GST control)"
same,binding signal,ETV5,"1.15 fold enrichment (6-mer frequency, TF over GST control)"
same,binding signal,ELF4,"1.09 fold enrichment (6-mer frequency, TF over GST control)"
